Source: PubChem BioAssay (NCI)
This is part of a sample that, as a whole, favours compounds with a hit. Of some 83,000 tested, about 20% had one in any assay.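 A percent growth of 40 corresponds to 60% growth inhibition; 0 means no net growth; -100 means all cells died. Active threshold: below 10.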 A number with no mark means an inactive call. Activity calls are given as the source filed them.

Legend:
Test in all cases: NCI-60 one-dose screen, 48 h (100 = growth as untreated, 0 = no growth, -100 = all killed)
Conditions in all cases: 10 µM unless noted
[1] = tested on: NCI-H23 lung
[2] = tested on: NCI-H226 lung
[3] = tested on: NCI-H322M lung
[4] = tested on: HOP-62 NSCLC
[5] = tested on: NCI-H460 lung
[6] = tested on: HOP-92 NSCLC
[7] = tested on: NCI-H522 lung
[8] = tested on: A549/ATCC NSCLC
[9] = tested on: 786-0 renal
[10] = tested on: COLO 205 colon

Compound	growth [1]	growth [2]	growth [3]	growth [4]	growth [5]	growth [6]	growth [7]	growth [8]	growth [9]	growth [10]
COC1=C(OC)C(=O)C(CCCCCCCCCCO)=C(C)C1=O	35.2%	96.6%	112%	86.4%	98.8%	76.6%	63.7%	96%	83.3%	102%
O=C1C(Nc2ccc(Br)cc2)=C(I)C(=O)c2ncccc21	10.6%	87.3%	84.4%	42.1%	23.3%	-82.6% (active)	-46.2% (active)	46.8%	44.4%	23.5%
CCOC(=O)c1ccc2c(c1)c1c(C)c3cnccc3c(C)c1n2C	-51.2% (active)	-33.6% (active)	-14.1% (active)	-47.3% (active)	-17.2% (active)	-24.2% (active)	-79.1% (active)	-11.8% (active)	-95.7% (active)	-63.9% (active)
C=C(C)[C@@H]1CC[C@]2(C(=O)NC(C)=O)CC[C@]3(C)[C@H](CC[C@@H]4[C@@]5(C)CCCNC(C)(C)[C@@H]5CC[C@]43C)[C@@H]12	59.7%	83.6%	63.3%	56.4%	-84.2% (active)	56.4%	-46.7% (active)	26.8%	59.4%	-59% (active)
CCN1CCN(CCOc2ccc(CNc3ccc4nc(CCC5CCCCC5)[nH]c4c3)cc2)CC1	75.6%	38.9%	66.1%	50.4%	42.8%	22.4%	32%	48.3%	-11.7% (active)	-74.3% (active)
COc1ccc2c(c1)c(-c1nc(-c3cn(C)c4ccncc34)cs1)cn2C	92.2%	113%	95.7%	94.7%	-64.5% (active)	81.8%	87.3%	2.44% (active)	84.8%	92.6%
O=C1OCC2=C1C(c1cccc(F)c1)c1cc3c(cc1N2CCO)CCC3 (stereo not given)	24.7%	39.6%	40.9%	26.2%	6.75% (active)	58.5%	11.6%	17.3%	32.3%	-25.6% (active)
O=C1c2cccnc2C(=O)c2c1c(C(=O)OCCCN1CCOCC1)c1ccccn21	-32.1% (active)	-6.42% (active)	-51.5% (active)	-25.6% (active)	-60% (active)	-20.6% (active)	-75.1% (active)	-25% (active)	-18.4% (active)	-75.8% (active)
CN1CCN(Cn2nc(-c3cc(Cl)cc(Cl)c3Cl)oc2=S)CC1	90%	96%	101%	93.9%	102%	119%	91.1%	104%	94.5%	110%
Cc1ccccc1NC(=O)Cn1cc(CN2CCN(c3ccnc4cc(Cl)ccc34)CC2)nn1	99.2%	90.9%	103%	90.7%	98.6%	68.5%	102%	106%	104%	99%
CC(C)(C#N)c1cc(C(=O)Nc2cc(Nc3ncccc3-c3ncnc4nc[nH]c34)ccc2F)cc(C(F)(F)F)c1	24.3%	41.8%	67.2%	45.7%	35.9%	-5.84% (active)	62%	49.7%	64%	11.9%
CC1OC(C(=O)N2CCN(CCO)CC2)CC1COC1CCCCC1 (stereo not given)	94% [50 µM]	84.3% [50 µM]	90.9% [50 µM]	85.7% [50 µM]	100% [50 µM]	87% [50 µM]	93.2% [50 µM]	94.2% [50 µM]	109% [50 µM]	105% [50 µM]
Cn1cc(-c2csc(-c3cn(CCO)c4ccc(F)cc34)n2)c2cccnc21	74.1%	76%	79.1%	52.6%	27%	64.8%	10%	49.8%	73.3%	46%
CCOc1ccccc1NC(=O)CCC(=O)OC	109%	101%	96.5%	94.8%	108%	110%	81.9%	108%	91.1%	103%
C=C(C)[C@@H]1CC[C@]2(COCCCNCCCN)CC[C@]3(C)[C@H](CC[C@@H]4[C@@]5(C)CC[C@H](OCCCN)C(C)(C)[C@@H]5CC[C@]43C)[C@@H]12	-73.2% (active)	45.2%	41.7%	-59.1% (active)	-83% (active)	75.3%	-69.6% (active)	-66.6% (active)	-83.6% (active)	-31.1% (active)
CSc1nn2c(-c3cc4cc(Br)ccc4oc3=O)ccnc2c1C#N	95.3%	99.3%	102%	97.9%	104%	105%	92.8%	107%	101%	119%
OC1CSSC1Cn1cnc2c(Nc3ccc(F)c(Cl)c3)ncnc21 (stereo not given)	60.2%	87.9%	74.1%	93.2%	68.4%	137%	69.2%	77.5%	108%	111%
CCOc1ccc(N2C(=O)CCSC2=S)cc1	102%	100%	108%	118%	106%	89%	90.9%	106%	106%	112%
Cc1ccc(S(=O)(=O)N(CCC(=O)O)c2ccccc2)cc1	112%	109%	122%	96.2%	112%	102%	109%	104%	94.3%	132%
COc1cc(/C=N/NC(=O)c2ccc3nc(-c4ccc(Cl)cc4)[nH]c3c2)cc(OC)c1OC	53.7%	76%	87.5%	81.7%	82.8%	71.7%	78.3%	85.8%	51.2%	45.7%
COc1ccc(C(=O)/C=C/Nc2cc(-c3ccccc3)nn2-c2ccccc2)cc1	90%	79.8%	93.2%	102%	98%	80.8%	82.7%	91.4%	89%	110%
CNc1nc2ncc(-c3c(C)noc3C)cc2n1Cc1ccccc1	55.5%	56.6%	67.1%	41.4%	64.9%	7.09% (active)	57.1%	54.4%	43.3%	29.8%
Cc1c(C)c2c(c(C)c1OC(=O)CCC(=O)[O-])CCC(C)(CCCCCCCCCCC[P+](c1ccccc1)(c1ccccc1)c1ccccc1)O2 (stereo not given)	-16.5% (active)	-6.94% (active)	0.982% (active)	-67.7% (active)	-69% (active)	-82.7% (active)	-25.9% (active)	-2.64% (active)	-49.7% (active)	-52.9% (active)
CCOC(=O)C1=C(c2ccccc2)N=C2SC=C(c3cccc([N+](=O)[O-])c3)N2C1c1ccc(O)cc1 (stereo not given)	96.5%	96.8%	96.3%	98.6%	101%	90.1%	93.8%	100%	96.5%	116%
N#CC1=C(N)Oc2c(ccc3cccnc23)C1c1ccccc1 (stereo not given)	17.7%	54%	39.2%	43.2%	16%	32.3%	20.3%	32%	35.3%	9.2% (active)
COc1cc(C2CC(c3cccc(Nc4ccncc4)c3)=Nc3c(N)ncnc3N2)cc(OC)c1OC (stereo not given)	95.5%	89%	92.2%	86.7%	95.9%	76%	82.1%	84%	95.9%	96.6%
Cc1ccc(-c2nc(C#N)c(S(=O)(=O)n3nc(C)cc3N)o2)cc1	90.7%	94.1%	91%	103%	99.7%	72.8%	-15.8% (active)	99.4%	78%	-32.3% (active)
